# According to PubChem BioAssay (EPA / NIEHS):
# Calls of active or inactive are those of the source. The calls were made as follows: active = hit-call score of the fitted dose curve at least 0.9, where 1 is the maximum; inactive = score below 0.9.
# Legend:
# [1] = read-out: Monokine induced gamma interferon (MIG), CXCL9 (gene 4283); assay: BSK_hDFCGF_MIG: BioMAP Diversity Plus: hDFCGF Assay for Monokine induced gamma interferon (MIG) Biomarker Activity (AID 2283063); details: primary human foreskin fibroblasts; actives raise or lower the signal
# Method in brief: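 ELISA read-out of MIG from primary human dermal fibroblasts 24 h post-dosing. Gain or loss of signal fitted bidirectionally, DMSO as baseline.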
# [2] = read-out: Matrix Metallopeptidase 1 (MMP1), MMP1 (gene 4312); assay: BSK_hDFCGF_MMP1: BioMAP Diversity Plus: hDFCGF Assay for Matrix Metallopeptidase 1 (MMP1) Biomarker Activity (AID 2283064); details: primary human foreskin fibroblasts; actives raise or lower the signal
# Method in brief: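 hDFCGF primary fibroblasts (human foreskin); chemical added; 24 h; MMP1 by ELISA; bidirectional fit vs DMSO.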
# [3] = read-out: Vascular cell adhesion molecule 1 (VCAM1), VCAM1 (gene 7412); assay: BSK_hDFCGF_VCAM1: BioMAP Diversity Plus: hDFCGF Assay for Vascular cell adhesion molecule 1 (VCAM1) Biomarker Activity (AID 2283065); details: primary human foreskin fibroblasts; actives raise or lower the signal;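 as to AC50: VCAM-1 protein level quantified by ELISA after 24 h chemical exposure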
# Method in brief: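 Primary human foreskin fibroblasts (hDFCGF system) were dosed with chemical and VCAM-1 was measured by ELISA 24 h later. Bidirectional curve fitting used DMSO as negative control and activity baseline.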
# [4] = read-out: Plasminogen activator inhibitor-1 (PAI1), SERPINE1 (gene 5054); assay: BSK_hDFCGF_PAI1: BioMAP Diversity Plus: hDFCGF Assay for Plasminogen activator inhibitor-1 (PAI1) Biomarker Activity (AID 2283066); details: primary human foreskin fibroblasts; actives raise or lower the signal
# Method in brief: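 Human foreskin fibroblasts in the hDFCGF system were dosed with compound for 24 h; PAI-1 was quantified by ELISA. Bidirectional curve fitting used DMSO as negative control and baseline.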
# [5] = read-out: Intercellular Adhesion Molecule 1 (ICAM1), ICAM1 (gene 3383); assay: BSK_KF3CT_ICAM1: BioMAP Diversity Plus: KF3CT Assay for Intercellular Adhesion Molecule 1 (ICAM1) Biomarker Activity (AID 2283067); details: primary human keratinocytes with fibroblasts; actives raise or lower the signal
# Method in brief: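 Human keratinocyte plus foreskin fibroblast primary co-culture was exposed to chemical for 24 h. ICAM-1 was then quantified by ELISA, and the data were fit bidirectionally against DMSO as the negative control and baseline.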
# [6] = read-out: Interferon-gamma inducible Protein 10 (IP10), CXCL10 (gene 3627); assay: BSK_KF3CT_IP10: BioMAP Diversity Plus: KF3CT Assay for Interferon-gamma inducible Protein 10 (IP10) Biomarker Activity (AID 2283068); details: primary human keratinocytes with fibroblasts; actives raise or lower the signal
# Method in brief: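 ELISA read-out of IP-10 after 24 h chemical dosing of human skin primary co-culture (keratinocytes, foreskin fibroblasts). Gain or loss of signal relative to DMSO, bidirectional curve fit.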
# [7] = BSK_KF3CT_SRB: Viability Assessment in the BioMAP Diversity Plus: KF3CT Assay (AID 2283069); details: primary human keratinocytes with fibroblasts;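 also: total protein by sulforhodamine B staining as a cytotoxicity measure; read 24 h after compound addition; fitted for both signal gain and loss against DMSO baseline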
# Method in brief: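 Keratinocytes co-cultured with foreskin fibroblasts (human primary); chemical added, 24 h; fix 10% TCA, stain 0.1% SRB, A560. Bidirectional fit vs DMSO.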
# [8] = read-out: Interleukin-1 alpha (IL1a), IL1A (gene 3552); assay: BSK_KF3CT_IL1a: BioMAP Diversity Plus: KF3CT Assay for Interleukin-1 alpha (IL1a) Biomarker Activity (AID 2283070); details: primary human keratinocytes with fibroblasts; actives raise or lower the signal
# Method in brief: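 Chemicals were dosed onto co-cultured human keratinocytes and foreskin fibroblasts, IL-1a was quantified by ELISA at 24 h, and activity was fitted in both directions relative to DMSO controls.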
# [9] = read-out: TIMP metallopeptidase inhibitor 2 (TIMP2), TIMP2 (gene 7077); assay: BSK_KF3CT_TIMP2: BioMAP Diversity Plus: KF3CT Assay for TIMP metallopeptidase inhibitor 2 (TIMP2) Biomarker Activity (AID 2283071); details: primary human keratinocytes with fibroblasts; actives raise or lower the signal
# Method in brief: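 Human primary keratinocyte/foreskin fibroblast co-culture dosed with chemical and sampled at 24 h. TIMP-2 levels quantified by ELISA; bidirectional fitting against DMSO negative control as baseline.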
# [10] = read-out: Matrix Metallopeptidase 9 (MMP9), MMP9 (gene 4318); assay: BSK_KF3CT_MMP9: BioMAP Diversity Plus: KF3CT Assay for Matrix Metallopeptidase 9 (MMP9) Biomarker Activity (AID 2283074); details: primary human keratinocytes with fibroblasts; actives raise or lower the signal;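 as to AC50: MMP9 protein level quantified by ELISA in the co-culture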
# Method in brief: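 Human keratinocyte/foreskin fibroblast co-culture; compound added; 24 h; MMP-9 by ELISA; bidirectional fit vs DMSO baseline.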
# [11] = read-out: urokinase plasminogen activator (uPA), PLAU (gene 5328); assay: BSK_KF3CT_uPA: BioMAP Diversity Plus: KF3CT Assay for urokinase plasminogen activator (uPA) Biomarker Activity (AID 2283075); details: primary human keratinocytes with fibroblasts; actives raise or lower the signal
# Method in brief: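 ELISA readout of uPA, analyzed for signal gain or loss relative to DMSO, from a human primary keratinocyte–foreskin fibroblast co-culture measured 24 h after chemical treatment.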
# CD40, CD40 (gene 958) = assay: BSK_LPS_CD40: BioMAP Diversity Plus: LPS Assay for CD40 Biomarker Activity (AID 2283076); details: primary human HUVEC with PBMC; actives raise or lower the signal
# Method in brief: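 Primary human umbilical vein endothelial cells co-cultured with peripheral blood mononuclear cells, LPS-stimulated, were dosed with chemical and read 24 h later. CD40 levels were measured by ELISA and fitted bidirectionally against DMSO as negative control and baseline.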
# [12] = read-out: E-selectin (Homo sapiens) (UniProt P16581); assay: BSK_LPS_Eselectin: BioMAP Diversity Plus: LPS Assay for Eselectin Biomarker Activity (AID 2283077); details: primary human HUVEC with PBMC; actives raise or lower the signal
# Method in brief: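 Human umbilical vein endothelial cells co-cultured with peripheral blood mononuclear cells under LPS stimulation; E-selectin measured by ELISA 24 h after chemical dosing. Activity fitted bidirectionally against DMSO as negative control and baseline.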
# [13] = read-out: Interleukin-8 (IL8), CXCL8 (gene 3576); assay: BSK_LPS_IL8: BioMAP Diversity Plus: LPS Assay for Interleukin-8 (IL8) Biomarker Activity (AID 2283078); details: primary human HUVEC with PBMC; actives raise or lower the signal
# Method in brief: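 Human umbilical vein endothelial cells co-cultured with PBMC were stimulated with LPS; IL-8 levels were measured by ELISA 24 h after chemical dosing. Activity was fitted bidirectionally against DMSO as negative control and baseline.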
# [14] = BSK_LPS_SRB: Viability Assessment in the BioMAP Diversity Plus: LPS Assay (AID 2283079); details: primary human HUVEC with PBMC;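 also: total protein by sulforhodamine B absorbance as a cytotoxicity measure; measured one day after compound addition; fitted in both directions against DMSO so loss or gain of signal counts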
# Method in brief: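 Human umbilical vein endothelial cells co-cultured with PBMC (LPS system) were dosed for 24 h. Total protein was stained with 0.1% sulforhodamine B after 10% TCA fixation, read at 560 nm, and fitted bidirectionally against DMSO baseline.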
# [15] = read-out: Monocyte Chemoattractant Protein-1 (MCP1), CCL2 (gene 6347); assay: BSK_LPS_MCP1: BioMAP Diversity Plus: LPS Assay for Monocyte Chemoattractant Protein-1 (MCP1) Biomarker Activity (AID 2283081); details: primary human HUVEC with PBMC; actives raise or lower the signal;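 as to AC50: secreted MCP-1 protein quantified by ELISA in culture supernatant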
# Method in brief: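 HUVEC plus PBMC co-culture (human primary cells, LPS system) exposed to test chemical for 24 h; MCP-1 measured by ELISA. Bidirectional curve fitting against DMSO baseline; parallel SRB total-protein staining flags overt cytotoxicity.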
# [16] = BSK_LPS_PGE2: BioMAP Diversity Plus: LPS Assay for Prostaglandin E2 (PGE2) Biomarker Activity (AID 2283082); details: primary human HUVEC with PBMC; actives raise or lower the signal;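 as to AC50: secreted prostaglandin E2 measured by ELISA in LPS-stimulated co-culture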
# Method in brief: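 HUVEC plus PBMC co-culture stimulated with LPS; secreted PGE2 quantified by ELISA 24 h after chemical dosing. Activity fitted bidirectionally against DMSO as negative control and baseline; parallel SRB total-protein staining served as cytotoxicity check.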
# [17] = read-out: Transforming growth factor beta 1 (TGFb1), TGFB1 (gene 7040); assay: BSK_KF3CT_TGFb1: BioMAP Diversity Plus: KF3CT Assay for Transforming growth factor beta 1 (TGFb1) Biomarker Activity (AID 2283072); details: primary human keratinocytes with fibroblasts; actives raise or lower the signal
# Method in brief: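 Human keratinocyte plus foreskin fibroblast primary co-culture, dosed with chemical for 24 h. TGF-b1 quantified by ELISA. Activity fitted bidirectionally against DMSO negative control as baseline.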
# [18] = read-out: C-C motif chemokine 2 (Homo sapiens) (UniProt P13500); assay: BSK_KF3CT_MCP1: BioMAP Diversity Plus: KF3CT Assay for Monocyte Chemoattractant Protein 1 (MCP1/CCL2) Biomarker Activity (AID 2283073); details: primary human keratinocytes with fibroblasts; actives raise or lower the signal
# Method in brief: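 Human keratinocyte plus foreskin fibroblast primary co-culture exposed to chemical for 24 h. MCP-1 levels measured by ELISA. Bidirectional curve fitting relative to DMSO negative control as baseline.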
# [19] = read-out: Interleukin-1 alpha (IL1a), IL1A (gene 3552); assay: BSK_LPS_IL1a: BioMAP Diversity Plus: LPS Assay for Interleukin-1 alpha (IL1a) Biomarker Activity (AID 2283080); details: primary human HUVEC with PBMC; actives raise or lower the signal
# Method in brief: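 Human umbilical vein endothelial cells co-cultured with peripheral blood mononuclear cells were LPS-stimulated and exposed to test chemicals for 24 h. IL-1 alpha was quantified by ELISA, with bidirectional curve fitting against DMSO as the negative control and baseline.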
# E-selectin (Homo sapiens), sequence (P16581 whole entry, looked up): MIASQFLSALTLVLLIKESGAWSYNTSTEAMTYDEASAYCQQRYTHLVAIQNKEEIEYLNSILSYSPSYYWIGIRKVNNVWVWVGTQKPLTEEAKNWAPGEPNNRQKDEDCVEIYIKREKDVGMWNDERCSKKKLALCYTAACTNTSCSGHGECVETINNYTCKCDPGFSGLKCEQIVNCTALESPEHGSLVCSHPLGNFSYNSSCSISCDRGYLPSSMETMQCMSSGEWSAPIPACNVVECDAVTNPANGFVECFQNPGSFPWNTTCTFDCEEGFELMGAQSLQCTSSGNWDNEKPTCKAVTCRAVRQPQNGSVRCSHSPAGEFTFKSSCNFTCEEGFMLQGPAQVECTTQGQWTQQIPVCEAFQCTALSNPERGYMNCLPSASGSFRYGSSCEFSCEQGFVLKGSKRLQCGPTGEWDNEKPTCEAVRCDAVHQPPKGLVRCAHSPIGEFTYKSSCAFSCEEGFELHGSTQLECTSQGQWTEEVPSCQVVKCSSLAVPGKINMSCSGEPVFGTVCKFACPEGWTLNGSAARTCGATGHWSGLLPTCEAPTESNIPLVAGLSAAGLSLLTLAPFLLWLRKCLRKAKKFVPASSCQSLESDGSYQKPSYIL
compound,measurement,setting,value
N#C[C@@H]1CC(F)(F)CN1C(=O)CNC1CC2CCC(C1)N2c1ncccn1 (stereo partly specified),outcome,[1],inactive
same,outcome,[2],inactive
same,outcome,[3],inactive
same,outcome,[4],inactive
same,outcome,[5],inactive
same,outcome,[6],inactive
same,outcome,[7],inactive
same,outcome,[8],inactive
same,outcome,[9],inactive
same,outcome,[10],inactive
same,outcome,[11],inactive
same,AC50,"CD40, CD40 (gene 958)",4.2 µM (active)
same,outcome,[12],inactive
same,outcome,[13],inactive
same,outcome,[14],inactive
same,outcome,[15],inactive
same,AC50,[16],0.939 µM (active)
c1ccc2c(c1)Cc1ccccc1-2,outcome,[1],inactive
same,outcome,[2],inactive
same,outcome,[3],inactive
same,outcome,[4],inactive
same,outcome,[5],inactive
same,outcome,[6],inactive
same,outcome,[7],inactive
same,outcome,[8],inactive
same,outcome,[9],inactive
same,outcome,[17],inactive
same,outcome,[10],inactive
same,outcome,[11],inactive
same,outcome,"CD40, CD40 (gene 958)",inactive
same,outcome,[12],inactive
same,outcome,[13],inactive
same,outcome,[14],inactive
same,outcome,[15],inactive
same,outcome,[16],inactive
CC(=O)NC1(c2cccc(F)c2)CCN(CC[C@@]2(c3ccc(Cl)c(Cl)c3)CN(c3ccccc3)C(=O)CO2)CC1,AC50,[1],31.8 µM (active)
same,AC50,[2],30.2 µM (active)
same,AC50,[3],27 µM (active)
same,AC50,[4],23.8 µM (active)
same,AC50,[6],25.3 µM (active)
same,AC50,[7],25.1 µM (active)
same,outcome,[8],inactive
same,outcome,[9],inactive
same,outcome,[17],inactive
same,outcome,[18],inactive
same,AC50,[10],25.8 µM (active)
same,AC50,[11],27 µM (active)
same,outcome,"CD40, CD40 (gene 958)",inactive
same,outcome,[12],inactive
same,AC50,[13],4.23 µM (active)
same,AC50,[14],12.8 µM (active)
same,AC50,[19],24.9 µM (active)
same,AC50,[15],16.6 µM (active)
same,outcome,[16],inactive
O=C(O)c1ccccc1C(c1ccc(O)cc1)c1ccc(O)cc1,outcome,[1],inactive
same,outcome,[2],inactive
same,outcome,[3],inactive
same,outcome,[4],inactive
same,outcome,[5],inactive
same,outcome,[6],inactive
same,outcome,[7],inactive
same,outcome,[8],inactive
same,outcome,[9],inactive
same,outcome,[18],inactive
same,outcome,[10],inactive
same,outcome,[11],inactive
same,outcome,"CD40, CD40 (gene 958)",inactive
same,outcome,[12],inactive
same,outcome,[13],inactive
same,outcome,[15],inactive
same,outcome,[16],inactive
CC(C)(C)c1ccc(O)c(C(C)(C)C)c1,AC50,[1],11.7 µM (active)
same,AC50,[2],11.3 µM (active)
same,AC50,[3],9.1 µM (active)
same,AC50,[4],10.3 µM (active)
same,AC50,[5],14.6 µM (active)
same,AC50,[6],14.2 µM (active)
same,AC50,[7],8.27 µM (active)
same,AC50,[8],9.23 µM (active)
same,AC50,[9],12 µM (active)
same,AC50,[10],9.23 µM (active)
same,AC50,[11],11.3 µM (active)
same,AC50,"CD40, CD40 (gene 958)",14 µM (active)
same,AC50,[12],13.3 µM (active)
same,AC50,[13],26.6 µM (active)
same,AC50,[19],14.4 µM (active)
same,AC50,[15],26.7 µM (active)
same,AC50,[16],16.9 µM (active)
Oc1cccc(O)c1,outcome,[1],inactive
same,outcome,[2],inactive
same,outcome,[3],inactive
same,outcome,[4],inactive
same,outcome,[5],inactive
same,outcome,[6],inactive
same,outcome,[7],inactive
same,outcome,[8],inactive
same,outcome,[9],inactive
same,outcome,[18],inactive
same,outcome,[10],inactive
same,outcome,[11],inactive
same,outcome,"CD40, CD40 (gene 958)",inactive
same,outcome,[12],inactive
same,outcome,[13],inactive
same,outcome,[14],inactive
same,outcome,[15],inactive
same,outcome,[16],inactive
